# Measured values as given in PubChem BioAssay (NCATS).
# Results filed as inconclusive are left out. Activity calls are given as the source filed them. Calls come from the whole dose curve; as a rule, active = well fitted inhibition curve with a large enough effect; inconclusive = small, poorly fitted or top-dose-only effect; inactive = flat fitted curve, though single readings scatter.
# Test system: CRL-7250
# Assay: Cytotoxic Profiling of Annotated Libraries Using Quantitative High-Throughput Screening (AID 1296008); note: nearly all actives have a fitted effect of over 60% in size
# Conditions: Five cell lines viability, CellTiter-Glo ATP luminescence, 48-72 h; max response: stronger effect = lower value
# Procedure, shortened: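 Compounds were pin-transferred onto cells and incubated 48 or 72 hr at 37 degree Celsius, 95% humidity. CellTiter-Glo was added, plates sat 10 min at room temperature, then ATP-coupled luminescence was imaged as the viability read-out.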
# % is set by controls: 0 for no effect and ±100 for the full control effect; potency is the fitted concentration of half-maximal effect.
Structure (SMILES),max response,Potency
CCC(C)/C=C(C)/C=C/C1=CC2=C(Cl)C(=O)C(C)(OC(C)=O)C(=O)C2=CO1 (stereo not drawn),-20% (inactive),
COC1CC(O[C@H]2CC[C@]3(C)C4CC[C@]5(C)[C@@H](C6=CC(=O)OC6)[C@@H](OC(C)=O)C[C@]5(O)C4CC[C@@H]3C2)OC(C)C1O (stereo partly drawn),,317 nM (active)
C[C@H]1O[C@@H](O[C@H]2CC[C@]3(C=O)C4CC[C@]5(C)[C@@H](C6=CC(=O)OC6)CC[C@]5(O)[C@@H]4CC[C@]3(O)C2)C[C@@H](O)[C@@H]1O (stereo partly drawn),,22.4 nM (active)
CC1=CC2OC3[C@H](O)C[C@@](C)([C@]34CO4)[C@@]2(CO)[C@H](O)C1=O (stereo partly drawn),,3260 nM (active)
C=C1[C@@H](C)[C@H]2[C@H](Cc3ccccc3)NC(=O)[C@]23OC(=O)/C=C/C(=O)CCC[C@@H](C)C/C=C/[C@H]3[C@@H]1O,,1640 nM (active)
COC1CC(O[C@H]2CC[C@@]3(C)C(CCC4C3CC[C@]3(C)[C@@H](C5=CC(=O)OC5)CC[C@]43O)C2)OC(C)C1O (stereo partly drawn),,31.7 nM (active)
CC(C)(C)[C@]1(O)C[C@@H]2OC(=O)C[C@@]23C(=O)O[C@@H]2OC(=O)[C@@H](O)[C@]213,1.12% (inactive),
C[C@H]1C/C=C/[C@H]2[C@@H]3O[C@]3(C)[C@@H](C)[C@H]3[C@H](Cc4ccccc4)NC(=O)[C@]32OC(=O)O/C=C/[C@@](C)(O)C1=O,,632 nM (active)
CNC(=O)c1cc(C#N)cc(C)c1NC(=O)c1cc(Br)nn1-c1ncccc1Cl,0.534% (inactive),
OCc1nnc2n1-c1ccc(Cl)cc1C(c1ccccc1Cl)=NC2,0.641% (inactive),
CN[C@@H]1C[C@H]2O[C@@](C)([C@@H]1OC)n1c3ccccc3c3c4c(c5c6ccccc6n2c5c31)C(=O)NC4,,3.7 nM (active)
COC1CC(O[C@H]2CC[C@]3(C=O)C4CC[C@]5(C)[C@@H](C6=CC(=O)OC6)CC[C@]5(O)[C@@H]4CC[C@@H]3C2)OC(C)C1O[C@@H]1O[C@H](CO)[C@@H](O[C@@H]2O[C@H](CO)[C@@H](O)[C@H](O)[C@H]2O)[C@H](O)[C@H]1O (stereo partly drawn),,123 nM (active)
CC[C@@H]1C[C@H]2CC[C@H](O2)[C@H](C)C(=O)O[C@@H](C)C[C@@H]2CC[C@@H](O2)[C@@H](C)C(=O)O[C@H](CC)C[C@H]2CC[C@H](O2)[C@H](C)C(=O)O[C@@H](C)C[C@@H]2CC[C@@H](O2)[C@@H](C)C(=O)O1,,385 nM (active)
CO[C@@H]1C[C@H](O[C@H]2CC[C@@]3(C)C(CCC4C3CC[C@]3(C)[C@@H](C5=CC(=O)OC5)[C@@H](OC(C)=O)CC43O)C2)O[C@H](C)[C@@H]1O[C@H]1O[C@H](CO[C@@H]2O[C@H](CO)[C@@H](O)[C@H](O)[C@H]2O)[C@@H](O)[C@H](O)[C@H]1O (stereo partly drawn),,491 nM (active)
CC(=O)O[C@@H]1[C@@H](O)[C@H]2O[C@@H]3C=C(C)[C@@H](O)C[C@]3(CO)[C@]1(C)[C@]21CO1,,1010 nM (active)
CO[C@H]1C[C@H](O[C@H]2CC[C@@]3(C)C(=CCC4C3CC[C@]3(C)[C@@H](C5=CC(=O)OC5)CC[C@]43O)C2)O[C@@H](C)[C@@H]1O[C@@H]1O[C@H](CO[C@@H]2O[C@H](CO)[C@@H](O)[C@H](O)[C@H]2O)[C@@H](O)[C@H](O)[C@H]1O (stereo partly drawn),-12.8% (inactive),
C=C1[C@@H](C)[C@H]2[C@H](Cc3ccccc3)NC(=O)[C@]23[C@H](OC(C)=O)/C=C/[C@](C)(O)C(=O)[C@@H](C)C/C=C/[C@H]3[C@@H]1O,,259 nM (active)
c1cncc(OC[C@@H]2CCN2)c1,0.617% (inactive),
CC(=O)OC[C@]12C[C@H](OC(=O)CC(C)C)C(C)=C[C@H]1O[C@@H]1[C@H](O)C[C@@]2(C)[C@]12CO2,,3170 nM (active)
CNc1ccc2oc(C[C@H]3O[C@@]4(CC[C@H]3C)O[C@H](C(C)C(=O)c3ccc[nH]3)[C@H](C)C[C@H]4C)nc2c1C(=O)O (stereo partly drawn),,5800 nM (active)
C[N@@+]1(CC2CC2)CC[C@]23c4c5ccc(O)c4O[C@H]2C(=O)CC[C@@]3(O)[C@H]1C5,2.78% (inactive),
COc1ccc2c3c([nH]c2c1)C(C=C(C)C)N1C(=O)C2CCCN2C(=O)C1C3 (stereo not drawn),-26.7% (inactive),
CC(=O)OC[C@]12C[C@H](OC(=O)CC(C)C)C(C)=C[C@H]1O[C@@H]1[C@H](O)[C@@H](O)[C@@]2(C)[C@]12CO2,,142 nM (active)
